Data as given in PubChem BioAssay AID720597 (Broad Institute, 2013).
Entries with a potency or affinity are not part of this list. Active and inactive are the calls of the source.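 Rule for the calls: active = fitted half-maximal dose no more than twice the top valid tested dose, for compounds that lower signal; inconclusive = fit invalid, or curve flat with activity between -70 and -30; inactive = potency past limit, curve flat within ±30, or signal increasing.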

Biological target: NAD-dependent protein deacylase sirtuin-5, mitochondrial (Homo sapiens) (UniProt Q9NXA8)
Assay: blockers of sirtuin-5 peptide desuccinylation – biochemical, fluorescence imaging, cherry-pick, set 6, dose response (AID 720597);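 note: lower AMC signal can also come from blocking the trypsin step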
Settings: Purified SirT5, succinyl-peptide-AMC/trypsin fluorescence; series mostly up to 15 µM

Sequence of NAD-dependent protein deacylase sirtuin-5, mitochondrial (Homo sapiens) (Q9NXA8 whole entry, looked up): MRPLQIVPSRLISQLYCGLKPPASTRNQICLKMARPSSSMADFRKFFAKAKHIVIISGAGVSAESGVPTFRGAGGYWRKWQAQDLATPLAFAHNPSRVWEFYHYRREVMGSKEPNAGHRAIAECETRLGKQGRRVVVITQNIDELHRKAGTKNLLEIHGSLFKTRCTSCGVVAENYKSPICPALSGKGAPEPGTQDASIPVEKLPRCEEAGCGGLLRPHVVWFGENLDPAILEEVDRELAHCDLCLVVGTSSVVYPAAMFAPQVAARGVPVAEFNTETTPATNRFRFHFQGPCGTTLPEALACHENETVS

outcome, inactive:
C[C@H](CO)N1C[C@H](C)[C@H](CN(C)C(=O)Nc2ccc(F)cc2)Oc2cc(/C=C/c3ccccc3)ccc2S1(=O)=O
C[C@@H]1CN([C@H](C)CO)S(=O)(=O)c2ccc(C#C[C@@H](C)O)cc2O[C@@H]1CN(C)Cc1ccc(-c2ccccc2)cc1
CC(C)CC#Cc1ccc2c(c1)O[C@@H](CN(C)S(=O)(=O)c1cccc(F)c1)[C@@H](C)CN([C@H](C)CO)S2(=O)=O
COc1ccc(S(=O)(=O)Nc2ccc3c(c2)C(=O)N([C@H](C)CO)C[C@@H](C)[C@H](CN(C)S(=O)(=O)c2ccc(Cl)cc2)OCCCC[C@H](C)O3)cc1
Cn1cnc(S(=O)(=O)N[C@H]2CC[C@@H](CC(=O)Nc3ccccc3)O[C@@H]2CO)c1
COCC(=O)Nc1ccc2c(c1)C(=O)N(C)C[C@@H](OC)[C@H](C)CN(Cc1ccccn1)[C@H](C)CO2
COc1cccc(-c2ccc3c(c2)[C@@H]2[C@@H](CCN2C(=O)c2ccccc2F)[C@H](CO)N3C)c1
COc1ccc(S(=O)(=O)Nc2ccc3c(c2)C(=O)N([C@H](C)CO)C[C@@H](C)[C@@H](CN(C)Cc2ccc(Oc4ccccc4)cc2)O3)cc1
C[C@@H]1CCCCO[C@H](CN(C)S(=O)(=O)c2ccc(Cl)cc2)[C@H](C)CN([C@H](C)CO)C(=O)c2cc(NS(=O)(=O)c3ccc(F)cc3)ccc2O1
CNC[C@H]1Oc2c(NC(=O)c3ccc(-c4nccs4)cc3)cccc2C(=O)N([C@H](C)CO)C[C@H]1C
